Shown are actives, neighbours in structure and some others; about 10% of the full set was active somewhere.
NIH3T3 tox: Cytotoxic Profiling in NIH 3T3 Cell Line of Diverse Libraries Using Quantitative High-Throughput Screening. NIH 3T3 viability, CellTiter-Glo ATP luminescence, 48-72 h. Potency, µM (highest dose often 96.7 µM), inactives show at the highest dose activity change, negative = cytotoxicity, usual class: inhibitors. hit rate 4.3% among 94,000; further: nearly all actives have a fitted effect of over 55% in size
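ATP-dependent luminescence (CellTiter-Glo) served as the viability signal for NIH 3T3 cells treated with compound for 48 or 72 hr at 37 °C.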
GPT2 inh: Primary qHTS assay for inhibitors of Glutamate pyruvate transaminase 2 (GPT2) | hit rate 0.25% among 100,000 | Alanine aminotransferase 2 (Homo sapiens), Q8TD30 | Potency, µM (series often up to 57.7 µM), for the others: top-dose activity change, negative = inhibition, most hits filed as inhibitors | Recombinant GPT2, coupled pyruvate oxidase/HRP Amplex Red fluorescence; further: nearly all actives have a fitted effect of over 60% in size
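Inhibition is scored from Amplex Red fluorescence generated when pyruvate oxidase and HRP act on pyruvate released by GPT2. Reactions contain 10ng/uL enzyme, 250uM a-KG and 2mM L-alanine and run 30 min at room temperature.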
hNpr1 antagonist: Natriuretic polypeptide receptor (hNpr1) antagonism - Primary qHTS; Atrial natriuretic peptide receptor 1 (Homo sapiens), P16066; hit rate 1.6% among 76,000; Potency, µM (top dose mostly 46.3 µM), for the others: top-dose activity change, negative = inhibition, usual class: inhibitors; HEK293 hNpr1 GloSensor cGMP, ANP-stimulated luminescence; calls by dose curve; further: nearly all actives have a fitted effect of over 60% in size
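Compound pre-incubated 30 min at room temperature on GloSensor-loaded HEK293 cells stably carrying hNpr1 and the pGS-40F cGMP biosensor. Stimulation uses hNppA at 0.1 nM final; luminescence is taken at baseline and 20 min post-agonist.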
FLuc inh: Firefly luciferase inhibition profiling of diverse chemical library using quantitative high-throughput screening; purified P. pyralis luciferase, luminescence, biochemical; Potency, µM (doses to about 115 µM), most hits filed as inhibitors; hit rate 2.5% among 76,000; AID 1347043, 2019; further: nearly all actives have a fitted effect of over 65% in size
Target sequence (P08659 whole entry, looked up): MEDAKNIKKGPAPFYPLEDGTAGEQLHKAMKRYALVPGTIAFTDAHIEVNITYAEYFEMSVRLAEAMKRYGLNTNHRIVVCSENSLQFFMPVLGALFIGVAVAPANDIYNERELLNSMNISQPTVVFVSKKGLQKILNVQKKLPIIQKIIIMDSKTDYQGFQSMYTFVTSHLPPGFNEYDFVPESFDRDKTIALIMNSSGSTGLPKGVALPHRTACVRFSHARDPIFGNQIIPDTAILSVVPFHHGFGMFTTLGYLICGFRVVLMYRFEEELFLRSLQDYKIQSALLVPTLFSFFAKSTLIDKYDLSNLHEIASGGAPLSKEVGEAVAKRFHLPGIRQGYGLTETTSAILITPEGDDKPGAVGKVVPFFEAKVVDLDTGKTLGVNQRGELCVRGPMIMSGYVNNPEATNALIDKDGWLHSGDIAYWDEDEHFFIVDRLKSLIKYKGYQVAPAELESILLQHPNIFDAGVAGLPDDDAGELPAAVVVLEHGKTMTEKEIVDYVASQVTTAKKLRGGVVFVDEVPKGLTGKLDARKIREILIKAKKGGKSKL
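Luminescence read by CCD imager after adding enzyme (10nM final) to wells holding compound, titrated in qHTS. Substrates 10uM each D-luciferin and ATP; buffer 50mM Tris acetate pH 7.5, 10mM Mg acetate, Tween-20, BSA.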
HEK293 tox: Cytotoxic Profiling in HEK 293 Cell Line of Diverse Libraries Using Quantitative High-Throughput Screening; HEK 293 viability, ATP luminescence (CellTiter-Glo), 48-72 h; Potency, µM (doses to about 115 µM), for inactives: at the top dose activity change, negative = cytotoxicity, actives largely listed as inhibitors; hit rate 6.6% among 94,000; further: nearly all actives have a fitted effect of over 60% in size
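HEK 293 seeded at 250 cells/well receive compound via pintool. After 48 or 72 hr at 37 degree Celsius, 5% CO2 and 95% humidity, CellTiter-Glo is dispensed and luminescence read following 10 min at room temperature.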
* = called active by the depositor; i = inactive; ? = inconclusive; . = no result given; ! = not active in a repeat; [ ] = remark or other dose. Unless noted, the call rests on the fitted dose curve; in most records, active means well fitted curve in the direction sought with a large enough effect; inconclusive means small, poorly fitted or top-dose-only effect, or another doubt; inactive means no such curve, though single readings can be large; an effect the other way counts as inactive or inconclusive. On the % scale 0 is the no-effect control and ±100 the full control effect; potency means the concentration at half of the fitted maximal effect.

SMILES	NIH3T3 tox	GPT2 inh	hNpr1 antagonist	FLuc inh	HEK293 tox
CCOC(=O)C1CCCN(C(=O)CC(c2ccc3c(c2)OCO3)c2cn(CC)c3ccccc23)C1 (stereo not given)	39.8µM*	?	-15.0%	i	?
CN1C[C@@H](NC(=O)Nc2ccc(F)cc2F)C[C@H]1c1nc(-c2ccc(Cl)cc2)no1	-18.2%[174 µM]	2.0%[88.5 µM]	?	70.8µM*	?
c1ccc(CO[C@H]2COCCN(c3nc4ccccc4s3)C2)cc1	?	-9.6%[88.5 µM]	-4.3%[70.6 µM]	?	112µM*
COc1cccc(CN2CC(Oc3ccccc3C(=O)NC3CC3)C2)n1	-12.4%	-3.6%	-14.7%	i	?
CN(C)c1cccc(-c2c3c(=O)n(-c4ccccc4Cl)[nH]c3cc(=O)n2C)c1	.	15.3µM*!	.	.	.
CC(C)C[C@@H]1N[C@H](C(=O)N2CCOCC2)Cc2cn(CC3CC3)c3cccc1c23	?	?	-13.6%[70.6 µM]	i	89.1µM*
O=C(NC1CCCCC1)c1cn2cc(-c3ccc(C(F)(F)F)cc3)sc2n1	-18.0%	-3.6%	.	.	3.1%
COc1ccc(C)cc1NC(=O)CN1C(=O)NC2(CCC(C(C)(C)C)CC2)C1=O (stereo not given)	?	-5.8%	-23.6%	i	?
Cn1ccc(NC(=O)C2(C)CCc3cnc(NCc4ccccc4)nc32)n1 (stereo not given)	20µM*	3.9%[88.5 µM]	-5.3%[70.6 µM]	i	?
CC1Oc2ccc(NC(=O)c3cccs3)cc2CN(CCc2ccc(F)cc2)C1=O (stereo not given)	-29.4%	4.4%	-10.3%	i	?
COc1ccc(-c2nnc3ccc(Nc4cccc(OC)c4)nn23)nc1	?	i	-10.6%[70.6 µM]	i	?
CC1=C[C@@H](CNCc2ccncc2)[C@H](C(C)C)C[C@H]1Cc1nnc(-c2ccccc2F)o1	?	i	?	i	20µM*
C#CCN(C)Cc1nc(C2(O)CCN(C(=O)C3CCCCC3)CC2)cs1	-30.2%[174 µM]	?	-11.2%[70.6 µM]	i	-26.3%[172 µM]
Cc1noc2c(NC3CCC(O)CC3)cc(-c3cccs3)nc12 (stereo not given)	28.2µM*	-1.8%[88.5 µM]	0.0%[70.6 µM]	i	?
Cc1nn(C)cc1CN1CCC(O)(c2ccccc2)[C@H](N2CCCC2)C1 (stereo not given in full)	?	-3.3%	0.6%	i	-25.1%
Fc1ccc(-c2noc([C@@H]3Cc4nc[nH]c4CN3Cc3cccs3)n2)cc1Cl	50.1µM*	i	-27.7%[70.6 µM]	56.2µM*	?
Cc1cccc(C(=O)Nc2ccc3ncnc(N4CCCCC4)c3c2)c1	?	-39.2%	-27.1%	i	?
CC(C)CCNC(=O)c1cnc2n1CCN(Cc1ccc3c(c1)CCO3)CC2	?	-25.7%[88.5 µM]	-12.4%[70.6 µM]	i	?
Fc1ccc(-c2ccc3ncc(Nc4cc(F)cc(N5CCOCC5)c4)n3n2)cc1	?	?	?	?	63.1µM*
COc1ccc(NC(=O)C2CN(S(=O)(=O)C3CC3)CC23CCCCC3)cc1 (stereo not given)	-29.7%	i	-16.9%	i	-17.3%
O=C(NCc1ccccc1)c1ccc2c(c1)OCCN(C1CCC1)C2	-16.1%[138 µM]	-16.8%[88.5 µM]	-6.9%[70.6 µM]	i	?
CC1=C[C@@H](CNc2ccccn2)[C@H](C(C)C)C[C@H]1Cc1nnc(-c2ccc(C)cc2)o1	39.8µM*	-18.3%[88.5 µM]	?	i	35.5µM*
COCCNc1ncc(-c2cccc(N[S+](C)(=O)[O-])c2)c2c1OCC2	?	i	3.0%[70.6 µM]	63.1µM*	?
COc1ccc(-n2c(=O)c(C(=O)NCCSC)nc3cccnc32)cc1	-6.2%	i	.	.	i
O=C(NC1CC1)c1ccccc1OCC1CCCN(Cc2cccc3[nH]ccc23)C1 (stereo not given)	-23.6%	-0.2%	-9.9%	i	35.5µM*
SMILES	NIH3T3 tox	GPT2 inh	hNpr1 antagonist	FLuc inh	HEK293 tox
CN1C[C@@H](NS(=O)(=O)c2ccc(F)cc2)C[C@H]1c1nc(-c2cccnc2)no1	-25.4%[174 µM]	3.7%[88.5 µM]	4.8%[70.6 µM]	i	-12.1%[172 µM]
COc1ccccc1C(=O)N1CCCN(c2cc(-c3ccc(Cl)cc3)[nH]n2)CC1	?	?	?	i	?
COc1cccc(CNC(=O)[C@@H]2CCCN2C(=O)c2cccc(-c3ccccc3OC)c2)c1	?	i	.	.	?
c1ccc(CNc2cc3c(cn2)CN(Cc2cccnc2)CCN3)cc1	-68.2%[138 µM]	i	-13.1%[70.6 µM]	i	-66.1%[172 µM]
Cn1cc(CNc2ccc(-c3nc(-c4cccc(C(F)(F)F)c4)no3)cn2)cn1	?	-40.0%[11.5 µM]	?	i	25.1µM*
COc1ccc(-c2noc([C@@H]3Cc4nc[nH]c4CN3C(=O)Nc3ccc(C)cc3)n2)cc1	?	?	?	17.8µM*	?
Cc1ccc(CNC[C@H]2O[C@H](Cc3cc(-c4ccc(F)cc4)on3)CC[C@@H]2O)cc1	31.6µM*	0.2%[88.5 µM]	-23.4%[70.6 µM]	i	39.8µM*
COC1C(=O)N(CC2CC2)C12CCN(S(=O)(=O)Cc1ccccc1F)CC2 (stereo not given)	-23.4%	i	.	.	-11.4%
CCCCc1cc(C[C@H]2CNCC[C@H]2CC(=O)NCCNC(C)=O)no1	2.5%[174 µM]	-5.0%[88.5 µM]	7.4%[70.6 µM]	i	i
O=C(Nc1ccc2c(N3CCCCC3)ncnc2c1)c1ccc(F)cc1F	22.4µM*	-5.4%	2.9%	?	15.8µM*
Cc1onc(C(=O)N2CCC(CCOc3ccc(F)cc3)C2)c1Cn1cc(Cl)cn1 (stereo not given)	44.7µM*	i	?	i	?
CC[C@H]1CN(C(=O)N2CCOCC2)CC[C@H]1CC(=O)Nc1nccs1	50.1µM*	-10.3%[88.5 µM]	3.1%[70.6 µM]	i	?
CS(=O)(=O)N1CCCN(C(=O)Cc2ccc(OC(F)(F)F)cc2)c2ccccc21	?	i	-0.5%	i	?
Cc1cccc(CN2CCCC(c3nc(-c4cccnc4)no3)CCNC(=O)CC2)c1 (stereo not given)	?	-3.5%	-2.8%	i	?
OCc1cccc(-c2ccc3ncc(Nc4cccc(F)c4)n3n2)c1	28.2µM*	?	-24.3%[70.6 µM]	i	56.2µM*
O=C(NCC(F)F)C1CCCN1C(=O)c1cccc(-c2cccnc2)c1 (stereo not given)	-12.8%	.	.	.	-5.7%
CCc1cccc(-n2nnnc2N2CCN(C(=O)Nc3ccc(C)c(F)c3)C(C)C2)c1 (stereo not given)	?	-9.4%	.	.	?
COCCOC1CCOC2(CCN(S(=O)(=O)c3ccc(F)cc3)CC2)C1 (stereo not given)	-14.2%	-9.1%	-20.9%	i	-2.9%
O=[S+]([O-])(c1cccs1)N1CCN(Cc2ccccc2-c2ccccc2F)CC1	?	0.0%	.	.	?
O=C(O)Cn1ccc2cc(OCc3cccc(-c4ccc(F)cc4F)c3)cnc21	-3.0%[138 µM]	i	4.5%[70.6 µM]	20µM*	?
